PAD4 inh = inhibitors of human PAD4; inhibition, % at 6.36 µM; AID 485272; 330,000 compounds, 0.41% hits; recombinant PAD4, RCA probe fluorescence polarization;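 active means percent inhibition above a cutoff equal to the mean of all tested compounds plus 3 SD, cut at about 15% in these data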
Target sequence (Q9UM07 whole entry, looked up): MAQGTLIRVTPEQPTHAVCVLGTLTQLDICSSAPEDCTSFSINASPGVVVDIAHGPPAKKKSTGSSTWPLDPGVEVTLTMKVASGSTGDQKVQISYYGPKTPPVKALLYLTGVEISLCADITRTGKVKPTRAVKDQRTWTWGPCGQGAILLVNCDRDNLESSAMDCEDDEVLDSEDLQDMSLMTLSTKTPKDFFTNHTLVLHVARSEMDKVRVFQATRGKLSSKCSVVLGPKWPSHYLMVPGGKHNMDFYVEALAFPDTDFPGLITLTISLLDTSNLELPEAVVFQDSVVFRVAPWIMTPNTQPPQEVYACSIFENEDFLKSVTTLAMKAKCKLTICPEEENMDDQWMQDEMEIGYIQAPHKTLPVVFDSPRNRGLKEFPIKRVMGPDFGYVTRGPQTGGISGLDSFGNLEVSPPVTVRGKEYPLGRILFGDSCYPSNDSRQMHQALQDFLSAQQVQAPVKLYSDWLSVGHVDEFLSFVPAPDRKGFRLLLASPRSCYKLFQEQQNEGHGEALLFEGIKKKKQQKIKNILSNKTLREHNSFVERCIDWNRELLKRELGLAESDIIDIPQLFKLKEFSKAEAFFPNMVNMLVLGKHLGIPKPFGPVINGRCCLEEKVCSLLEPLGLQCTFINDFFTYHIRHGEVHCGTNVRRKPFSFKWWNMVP
PME-1 inh = PME-1 (human) inhibition; Q9Y570; recombinant PME-1, FP-Rh probe fluorescence polarization; inhibition, % at 5.9 µM; 320,000 compounds, 0.53% hits; AID 2130;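 active means inhibition above the campaign mean of all compounds plus 3 SD, cut at about 26% in these data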;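 further: competitive labeling of PME-1 active site by serine hydrolase directed probe; inhibitors block probe labeling so polarization falls and inhibition rises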
LYPLA2 inh = LYPLA2 (human) inhibition in PME1 counter-screen; AID 2177; O95372; recombinant LYPLA2, FP-Rh probe fluorescence polarization; 320,000 compounds, 0.38% hits; inhibition, % at 5.9 µM;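 active means inhibition above the screen-wide mean plus 3 SD, limit set per campaign, cut at about 26% in these data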
Fam108B counter = Fam108B inhibition, counter-screen for RBBP9 inhibitors; inhibition, % at 9.51 µM; recombinant Fam108B, FP-Rh probe fluorescence polarization; AID 1947; 300,000 compounds, 0.33% hits;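 active means inhibition above the screen mean inhibition plus 3 SD, computed separately per campaign, cut at about 18% in these data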;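 further: inhibitors lower polarization as less probe binds the enzyme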
LYPLA1 inh = LYPLA1 (human) inhibition in PME1 counter-screen | O75608 | inhibition, % at 5.9 µM | 320,000 compounds, 0.16% hits | AID 2174 | recombinant LYPLA1, FP-Rh probe fluorescence polarization;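 active means inhibition above the mean of all tested compounds plus 3 SD, set per campaign, cut at about 14% in these data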;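 further: inhibitors block serine hydrolase probe labeling of LYPLA1 so polarization falls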
GSTO1 inh = GSTO1 inhibition, counter-screen for RBBP9 inhibitors. AID 1974. 300,000 compounds, 1.1% hits. recombinant GSTO1, activity-based probe fluorescence polarization. inhibition, % at 5.96 µM;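 active means inhibition above the campaign mean inhibition plus 3 SD, cut at about 35% in these data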
Of the large screens only hits and unclear results are named; the others gave an inactive call. An excerpt weighted towards active compounds, which were near 1.8% of everything screened.

CN(C(=O)CSc1nc2scc(-c3ccccc3)c2c(=O)[nH]1)c1ccccc1	none (no result: PME-1 inh, LYPLA2 inh, Fam108B counter, LYPLA1 inh, GSTO1 inh)
COCCn1c(N)c(C#N)c2nc3ccccc3nc21	none
COc1ccc(OCCn2cc(/C=N/NC(=O)c3ccncc3)c3ccccc32)cc1	PME-1 inh 32, LYPLA2 inh 39
Cc1nc(C(=O)NC2CCCCC2)sc1C1(C)CC(c2cccnc2)=NO1 (stereo not given)	LYPLA2 inh 26
N#CC(C#N)=NNc1ccc(S(=O)(=O)N2CCCCC2)cc1	PME-1 inh 28
Cc1cccn2c(=O)c(/C=C(\C#N)C(=O)NCc3ccco3)c(N3CCOCC3)nc12	none
NC(=O)c1ccc(Oc2ccc(-c3nnco3)cc2)c([N+](=O)[O-])c1	none
C=CCOc1c(Br)cc(/C=N/Nc2ccc(C(=O)O)cc2)cc1OCC	PME-1 inh 48
CCC1Oc2ccccc2N(CC(=O)NCc2cccs2)C1=O (stereo not given)	GSTO1 inh 37
CCc1nnc(NC(=O)CSc2nc3c(C)cccc3[nH]2)s1	GSTO1 inh 36.4
O=c1cc(/N=C/c2coc3c(ccc4ccccc43)c2=O)[nH]c(=S)[nH]1	GSTO1 inh 42
CS(=O)(=O)c1cccc(-c2nnc(NC(=O)c3ccc4ncsc4c3)o2)c1	none
CCc1ccc(NC(=O)C(C)Sc2nnc(CN3CCCC3)o2)cc1 (stereo not given)	none (no result: Fam108B counter, GSTO1 inh)
O=C1C2CC=CCC2C(=O)N1c1ccc(N2CCN(c3ccccn3)CC2)c([N+](=O)[O-])c1 (stereo not given)	none
CC(NC(=O)c1cccc(S(=O)(=O)N2CCN(Cc3ccccc3)CC2)c1)c1ccc(Br)cc1 (stereo not given)	none
CCN1CCN(CC(O)COC(C)C)CC1 (stereo not given)	none
COc1ccccc1/C=C/C=N/n1c(-c2cc(-c3ccccc3)n[nH]2)n[nH]c1=S	PME-1 inh 27
CC1=NN(c2ccccc2)C(=O)C1N=Nc1cccc(O)c1 (stereo not given)	PME-1 inh 28.2
Cc1ccc(SCc2[nH]nc3c2C(c2ccc(C)o2)C(C#N)=C(N)O3)cc1 (stereo not given)	GSTO1 inh 37
COC(=O)C1CN(C(=O)C(C)Oc2ccc(C(C)C)cc2)c2ccccc2O1 (stereo not given)	none
COc1ccc(/C=N/NC(=S)Nc2ccccc2[N+](=O)[O-])cc1O	PME-1 inh 35
COc1ccc2ccccc2c1CNC(C)CCc1ccccc1 (stereo not given)	none
CC(=O)c1sc2nc(-c3cccs3)ccc2c1N	none
Nc1c(/C=C2/C=CC(=O)C(O)=C2)c(=O)nc2sc(CC(=O)N3CCCCC3)nn12	GSTO1 inh 41
CCOc1ncccc1C(=O)NCCc1ccc(S(N)(=O)=O)cc1	none
CN(C)S(=O)(=O)c1cccc(NC(=O)c2cc([N+](=O)[O-])ccc2N2CCCCC2)c1	PME-1 inh 46 (no result: Fam108B counter, GSTO1 inh)
CC(=O)Nc1ccc(NC(=O)CCS(=O)(=O)c2ccc3c(c2)oc(=O)n3C)cc1	none
CCN(CC)S(=O)(=O)c1cccc(C(=O)N/N=C/c2cccc(O)c2O)c1	GSTO1 inh 43
O=C(Nc1ccc(Cl)c(Cl)c1)OCCNC(=O)c1ccncc1	none
COc1cc([C@@H]2Oc3cc(C4Oc5cc(O)cc(O)c5C(=O)[C@H]4O)ccc3O[C@H]2CO)ccc1O (stereo not given in full)	LYPLA2 inh 50.1
COc1ccccc1NC(=O)c1sc2nc(-c3ccco3)ccc2c1N	PME-1 inh 70
COc1cc(/C=N/Nc2nc3ccccc3[nH]2)ccc1O	none
Oc1nc(Nc2ccccc2)sc1/C=C1\C=Nc2ccccc21	PME-1 inh 44.4
Cc1cc(CN(C)C(=O)c2cc(COc3ccc(C)c(C)c3)on2)on1	none
O=C(NCC1(N2CCCCC2)CCCCC1)c1cccc(S(=O)(=O)Nc2ccc(F)cc2)c1	none (no result: Fam108B counter, GSTO1 inh)
COc1ccc(-n2ccnc2SCC(=O)NCc2ccco2)c(OC)c1	none
COc1cc(/C=N/Nc2nc3ccccc3[nH]2)cc(OC)c1O	GSTO1 inh 73.3
Cc1c(C(=O)N2CCCCC2)c(S(=O)(=O)N2CCN(c3ccc(F)cc3)CC2)c(C)n1C	none
Cc1ccc(Cl)cc1N1CCN(C(=O)Cc2ccc(-n3c(=O)[nH]c4ccsc4c3=O)cc2)CC1	LYPLA2 inh 33.8
COc1ccc(Nc2ccc(OC)cc2)cc1	GSTO1 inh 36.0
CCOC(=O)c1c(C)[nH]c(C)c1C(=O)COC(=O)c1ccc([N+](=O)[O-])s1	none (no result: Fam108B counter, GSTO1 inh)
O=S(=O)(Nc1c(S(=O)(=O)c2ccccc2)c2nc3ccccc3nc2n1C1CCCCC1)c1ccccc1	GSTO1 inh 48.9
CCOC(=O)CSc1nc2cc3c(cc2cc1C#N)OCCO3	PME-1 inh 34
COc1cc2c(cc1NC(=S)Nc1cccc(C)c1)oc1ccccc12	GSTO1 inh 36
O=S(=O)(NCc1ccccc1)c1ccc(NC(=S)NCc2ccco2)cc1	none
CC(C)(C)c1ccc(O)c(N=Cc2cc(Br)ccc2O)c1	GSTO1 inh 35
CCCN(Cc1cc(=O)[nH]c2ccccc12)C(=O)CC	none
N#Cc1c(-c2ccccc2)nc(SCC(=O)Nc2nnc(C(F)(F)F)s2)[nH]c1=O	GSTO1 inh 66.7
CCO[C@@H]1OC(C(=O)NC2CC2)=C[C@H](c2ccc(Br)cc2)[C@H]1CCCO	none
CCc1nnc(NC(=O)CSc2sc3c(O)cc(=O)[nH]c3c2C#N)s1	GSTO1 inh 48.0
Oc1ccc(O)c(Cc2nc3ccccc3s2)c1	GSTO1 inh 61
COc1ccc(/C=N/NC(=O)c2ccc3nc[nH]c3c2)c(OC)c1	none
COc1ccccc1NC(=O)c1cc2ccc(O)cc2o/c1=N\O	PME-1 inh 27
Oc1cc(Nc2ccccc2)cc2cccnc12	none (no result: PME-1 inh, LYPLA2 inh, Fam108B counter, LYPLA1 inh, GSTO1 inh)
CC(=O)N1CCOc2ccc(S(=O)(=O)N3CCC(C(=O)NCc4ccc(C)cc4)CC3)cc21	none
O=C(NN=C1CCCCCC1)c1cccs1	none
C=CCN(c1ccccc1C(=O)NCC(=O)O)S(=O)(=O)c1ccccc1C	none
CC(C)(CO)C(O)C(=O)NCCCO (stereo not given)	none
Cc1ccccc1Cn1nnc2c1C(=O)c1ccccc1C2=O	GSTO1 inh 38
Cc1cccc(N/C=C/c2onc(C)c2[N+](=O)[O-])c1	none
Cc1ccc(S(=O)(=O)N2CCN(C(=O)Cn3cnc4c3c(=O)n(C)c(=O)n4C)CC2)cc1C	PME-1 inh 42 (no result: Fam108B counter, GSTO1 inh)
CCOC(=O)CSc1nnc(CSc2nc3sc4c(c3c(=O)[nH]2)CCC4)n1C	none
CC(C)(C)Sc1ccc([N+](=O)[O-])cc1C(=O)Nc1ccncc1	none
Nc1[nH]n(-c2ccccc2)c(=O)c1N=Nc1ccc2c(c1)OCCO2	PME-1 inh 42.6
CCOC(=O)c1c(C)[nH]c(C)c1C(=O)COC(=O)c1ccc(OC)c(OC)c1	GSTO1 inh 35.3

Compound activity deposited in PubChem by The Scripps Research Institute Molecular Screening Center.
